Compound activity (PubChem BioAssay)
Only some compounds are listed: those with a hit (about 3.1% of all), similar ones and a draw of the others.
GSIS activator: GLuc luminescence reporter in INS-1E cells, primary screen for activators of glucose-dependent secretion of insulin | 370,000 compounds, 0.61% hits | INS-1E GLuc reporter insulin secretion, 2-3 h | activation, % at 16.6 µM;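 active = lowest replicate activation of at least 40%, so every replicate reaches that level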
EWS-Fli inh: blocks EWS/Fli oncoprotein-driven transcription. 350,000 compounds, 0.67% hits. inhibition, % at 12.6 µM. A673 NR0B1-luciferase reporter, viability-normalised. AID 651661;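 active = mean inhibition of at least 50% after viability correction, with every replicate also passing that limit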;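 note: firefly luciferase signal divided by Alamar Blue viability fluorescence both relative to DMSO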
miR-122 sensor: blocks miR-122 activity in Huh7 sensor cells; Huh7 miR-122 Renilla luciferase sensor, 48 h; neutral wells = 0, positive control = 100; activation (reporter increase), % at 12.5 µM; 340,000 compounds, 0.3% hits; AID 602342;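 active = mean replicate activation score at least 90 and every replicate individually at or above 90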;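 note: higher luciferase means less miR-122 activity so hits act as miR-122 inhibitors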
Statin myotox sup: suppressors of simvastatin-induced myotoxicity in C2C12 myotubes; ATP luminescence, 48 h; scaled: DMSO 0, geranylgeraniol control 100; rescue of ATP level, % at 7.49 µM; 330,000 compounds, 0.78% hits; AID 602340;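 active = mean ATP rescue above about 67%, or every replicate alone reaching that limit, limit read from the data, passing the limit was not always enough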;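 note: myotubes were challenged with 10 µM simvastatin during compound exposure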
Env fusion inh: HIV envelope-mediated fusion inhibition; HeLa-JRFL Env/CEM21 cell fusion, luciferase; inhibition, % at 12.3 µM; 360,000 compounds, 1.1% hits;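 active = mean replicate inhibition score of at least 50 and every replicate individually at or above 50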
PAX8 inh HTS: inhibitors of PAX8 transcriptional activity in RMG-I cells; RMG-I TPO-luciferase reporter, SteadyGlo, 24 h; 360,000 compounds, 1.2% hits; inhibition, % at 12.6 µM;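 active = mean replicate inhibition at least 60% with every replicate also reaching 60%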;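 note: luciferase light reporting Pax8 driven TPO promoter activity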
A number is an active result; - = inactive; ? = inconclusive; . = no result given; [ ] = dose if it differs, or a comment.

SMILES	GSIS activator	EWS-Fli inh	miR-122 sensor	Statin myotox sup	Env fusion inh	PAX8 inh HTS
CCS(=O)(=O)N1CC2(CN(C(=O)NC(C)C)[C@H](CO)c3c2c2ccc(OC)cc2n3C)C1	-	.	.	.	.	.
CCC(COC(=O)c1ccccc1)Oc1cc(NCc2ccccc2)c2ncn(C(C)C)c2c1 (configuration not stated)	-	-	-	-	-	64.1
C/C=C/c1ccc([C@@H]2[C@H](CO)N(C(=O)COC)[C@H]2CNC(=O)CC)cc1	-	-	-	-	.	-
CNc1ccc2ncc(-c3ccc(OC)c(OC)c3)n2n1	-	-	-	-	58.3	-
COc1ccc(S(=O)(=O)N(C)C[C@@H]2Oc3ccc(NC(=O)Cn4cnnn4)cc3CC(=O)N([C@H](C)CO)C[C@@H]2C)cc1	-	-	-	-	90[16.7 µM]	.
C[C@H](CO)N1C[C@H](C)[C@H](CN(C)S(=O)(=O)c2ccc(F)cc2)Oc2ccc(NC(=O)Nc3ccc(F)cc3)cc2CC1=O	-	-	-	-	-	.
CC(C)CC#Cc1ccc2c(c1)O[C@H](CN(C)Cc1ccccn1)[C@@H](C)CN([C@@H](C)CO)S2(=O)=O	-	-	-	-	-	60.8
COc1cccc(N2CCN(C(=O)c3cn(Cc4ccccc4)nc3-c3cccnc3)CC2)c1	-	56.7	-	-	-	-
C[C@H](CO)N1C[C@H](C)[C@H](CN(C)C(=O)Nc2ccc3c(c2)OCO3)OCCCC[C@H](C)Oc2ccc(NC(=O)Nc3ccccc3)cc2C1=O	-	-	-	.	-	-
CC(C)(C)C1CCc2c(sc(NC(=O)C3CCCO3)c2C(N)=O)C1 (configuration not stated)	.	.	-	95.8	.	.
CO[C@@H]1CN(C)C(=O)c2cc(NC(=O)c3cc(C)on3)ccc2OC[C@@H](C)N(CC2CC2)C[C@H]1C	-	-	.	-	-	-
CNC[C@@H]1Oc2ccc(N(C)C)cc2CC(=O)N(C)C[C@H]1C	-	.	.	.	.	.
C[C@H](CO)N1C[C@H](C)[C@@H](CN(C)Cc2ccc(C(F)(F)F)cc2)OCCCC[C@H](C)Oc2ccc(NC(=O)c3ccncc3)cc2C1=O	-	-	-	-	-	-
O=[N+]([O-])c1cccnc1S(=O)(=O)c1ccccc1	129.5	-	.	-	-	110.1
Cc1oc2c(Cl)c(Cl)c(O)c(CN(C)C)c2c1C(=O)c1ccc(Cl)cc1	-	-	-	-	64.2	-
CC(C)(C)c1nc2ccc(Cl)cn2c1CC1CCCCC1	53	-	-	-	-	-
COc1cccc(C#Cc2ccc([C@@H]3[C@@H](C#N)N(C(=O)c4ccccn4)[C@@H]3CO)cc2)c1	-	-	.	-	.	-
C[C@@H]1CCCCO[C@H](CN(C)S(=O)(=O)c2ccc(F)cc2)[C@H](C)CN([C@@H](C)CO)C(=O)c2cc(NC(=O)Nc3ccc(C(F)(F)F)cc3)ccc2O1	-	-	-	.	-	-
CCCCOC(=O)c1cc(-c2ccc(/C=N/n3cnnc3)o2)ccc1Cl	57.9	.	-	.	-	.
CC(NCc1ccc2c(c1)OCO2)C(=O)NC1CCCc2ccccc21 (configuration not stated)	.	.	-	99.4	.	.
COCCCn1c(=S)[nH]c2sc3c(c2c1=O)CCCC3	-	-	-	-	-	-
Cc1ccc(S(=O)(=O)N(C)C[C@@H]2Oc3ccc(NC(=O)Nc4ccc(C(F)(F)F)cc4)cc3CC(=O)N([C@H](C)CO)C[C@@H]2C)cc1	-	?	122.7[16.7 µM]	-	75.9[16.7 µM]	97.2
COc1cccc(C(=O)Nc2ccc3c(c2)OC[C@@H](C)NC[C@H](C)[C@@H](OC)CN(C)C3=O)c1	-	-	-	-	-	.
Cn1c(CS(=O)Cc2c(Cl)cccc2Cl)nnc1SCc1ccc(Cl)cc1 (configuration not stated)	-	.	-	.	62.0	.
CCOc1ccc(N2CC(C(=O)Nc3ccc(S(=O)(=O)N4CCCC4)cc3)CC2=O)cc1 (configuration not stated)	-	-	.	-	-	-
SMILES	GSIS activator	EWS-Fli inh	miR-122 sensor	Statin myotox sup	Env fusion inh	PAX8 inh HTS
COc1cc(NS(C)(=O)=O)ccc1Nc1c2ccccc2nc2ccccc12	-	58	-	-	-	71
Cc1ccc(C(=O)NC(=S)Nc2cccnc2Cl)cc1	-	-	-	-	-	-
CCC(=O)Nc1c(C#N)c2nc3ccccc3nc2n1-c1ccccc1C	.	.	-	191.8	?	.
CCOc1ccc(/C=C2\SC(=S)N(CCC(=O)N(CCO)c3ccccc3)C2=O)cc1	-	-	-	-	-	-
NC(=O)CC[C@@H]1NC(=O)[C@H](CO)NC(=O)c2cc([N+](=O)[O-])cc(I)c2OCC[C@@H](C(N)=O)NC1=O	-	-	-	106	-	-
Cc1ccc(NC(=O)C(C)OC(=O)CCNS(=O)(=O)c2ccc(C)cc2)cc1 (configuration not stated)	-	-	-	.	.	70
O=C(CCN1C(=O)/C(=C/c2ccco2)SC1=S)Nc1ccc(O)cc1C(=O)O	-	-	-	-	-	-
OCCN(CCCn1c(-c2ccncc2)nc2ccccc21)c1nc(CN2CCCCC2)cs1	-	-	-	66.4	-	-
Cc1csc(NC(=O)C(C)Oc2ccc(Br)cc2)n1 (configuration not stated)	-	-	-	-	-	106
Cc1sc2nc(C3CC3)nc(SCC(=O)N3CCc4ccccc4C3)c2c1C	.	.	-	-	55.1	.
CCNC(=O)[C@@H]1[C@@H](CO)[C@@H]2Cn3c(ccc(-c4ccccc4F)c3=O)[C@@H]2N1C	-	-	-	-	.	-
CCC(=O)Nc1ccc(C(=O)N/N=C/c2cccnc2)cc1	44	.	.	-	-	.
COc1cc(Nc2c3c(nc4ccccc24)CCC3)cc(OC)c1OC	-	?	-	-	-	-
COc1ccccc1S(=O)(=O)N[C@H]1CC[C@H](CC(=O)NCc2cccc(F)c2)O[C@@H]1CO	-	-	-	-	-	-
O=C(c1cccc(Cl)c1)N1CCC(=O)N(C(COCc2ccccc2)Cc2ccccc2)CC1 (configuration not stated)	.	-	.	-	-	-
CCOC(=O)c1ccc(-n2c(-c3ccco3)nc3ccccc3c2=O)cc1	.	.	-	.	-	.
